Screening results as filed in PubChem.
Most compounds without a hit are left out; they make up all but 10% or so of the library.
Six1-Eya2 blk: inhibitors of human Six1/Eya2 interaction | activity change, % (no concentration beside the values) | 0.56% of 360,000 active | AlphaScreen GST-Six1/His-Eya2 binding, biochemical; stronger effect = lower value | Q15475+O00167 | AID 651725; in the data active means activity change below about -65%; inconclusive means mostly about -30% to -63%; further: on the % scale 0 is the no-effect control and ±100 the full control effect
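Six1/Eya2 binding was read as AlphaScreen signal after compounds were pinned into GST-Six1 plus His-tagged Eya2 (5X stock 250/500 nM) in pH 8.0 Tris/NaCl/TCEP buffer, beads added, then incubated 1 h, 37 C, dark.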
JMJD2A Tudor: JMJD2A Tudor domain (human) inhibition; AID 504339; AlphaScreen JMJD2A-Tudor / H3K4me3 peptide binding; 4.4% of 390,000 active; Potency, µM (doses to about 114 µM), for the others: top-dose activity change, negative = inhibition, usual class: inhibitors; O75164; further: potency means the concentration at half of the fitted maximal effect; on the % scale 0 is the no-effect control and ±100 the full control effect; nearly all actives have a fitted effect of over 50% in size
G9a block: G9a (human) methyltransferase inhibition; Q96KQ7; G9a H3K9 monomethylation, AlphaScreen, 2 h; Potency, µM (doses to about 102 µM), without a hit: at the top dose activity, negative = inhibition, usual class: inhibitors; 8.8% of 350,000 active; AID 504332; further: potency means the concentration at half of the fitted maximal effect; on the % scale 0 is the no-effect control and ±100 the full control effect; nearly all actives have a fitted effect of over 75% in size
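Enzyme 20 nM + cpd, 15 min RT; add b-H3K9 pep 500 nM / SAM 20 uM; 2 h RT; anti-H3K9me1 Ab 0.5 ug/mL + SA donor / anti-rabbit acceptor beads 20 ug/mL each, 10 min; AlphaScreen read.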
HP1b chromo inh: inhibitors of HP1-beta chromodomain binding to methylated histone tails | P83916 | Potency, µM (top dose mostly 114 µM), for the others: at the top dose activity change, negative = inhibition, hits mostly inhibitors | 0.56% of 390,000 active | AlphaScreen HP1-beta / biotin-H3K9me3 peptide binding; further: potency means the concentration at half of the fitted maximal effect; nearly all actives have a fitted effect of over 70% in size
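Compound inhibition of the preformed complex between 50 nM HP1-beta and 50 nM biotinylated H3K9me3 peptide was read by AlphaScreen. Buffer was PBS pH 7.4 with 0.01% Tween-20. Incubations ran 30 min at room temperature, with 10 ug/mL donor/acceptor beads.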
BAZ2B block: blocks human BAZ2B | Q9UIF8 | 4.4% of 360,000 active | Potency, µM (top dose mostly 114 µM), for inactives: at the top dose activity change, negative = inhibition, actives largely listed as inhibitors | AlphaScreen BAZ2B-H3K14Ac peptide displacement; further: potency means the concentration at half of the fitted maximal effect; on the % scale 0 is the no-effect control and ±100 the full control effect; nearly all actives have a fitted effect of over 60% in size
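Compounds, titrated to a top concentration of 110 uM, were incubated 30 min at room temperature with preformed BAZ2B/acetyl-K14 H3 peptide complex (50 nM each). Proximity signal was measured by AlphaScreen after 20 min with beads.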
CtBP-E1A inh: CtBP/E1A binding inhibition | AlphaScreen GST-E1A/His-CtBP binding, 1536-well; stronger effect = lower value | activity change, % (test concentration not listed) | 0.49% of 340,000 active | AID 651724; in the data active means activity change below about -65%; inconclusive means mostly about -30% to -63%; further: on the % scale 0 is the no-effect control and ±100 the full control effect
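GST-E1A and His-tagged CtBP (125 nM each as 5X stock) were preincubated with pin-transferred compound for 2 h at 37 °C in the dark, then glutathione donor and nickel acceptor beads were added for 1 h before AlphaScreen reading.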
Numbers without * were called inactive; ? = inconclusive; nt = no result shown; [ ] = dose if it differs, or a comment. Unless noted, the call rests on the fitted dose curve; in most records, active means well fitted inhibition curve with a large enough effect; inconclusive means small, poorly fitted or top-dose-only effect; inactive means no such curve, though single readings can be large or run the other way.

SMILES	Six1-Eya2 blk	JMJD2A Tudor	G9a block	HP1b chromo inh	BAZ2B block	CtBP-E1A inh
Cc1cccc(N(C)C(=O)Cc2c(C(=O)O)[nH]c3ccccc23)c1	nt	-16%	1%[59 µM]	33%	-3%	nt
Cc1cc(C(=O)NNC(=S)NC(=O)/C=C/c2ccccc2Cl)n[nH]1	-91*	50µM*	28µM*	-17%	22µM*	-99*
C/C=C/Cn1c(SCCCc2ccccc2)nc2c1c(=O)[nH]c(=O)n2C	-3	-25%	45µM*	-10%	-6%	4
COc1ccc(NC(=O)c2c(C)oc3ccc(O)c(CN4CCCC(C)C4)c23)cc1 (stereo not drawn)	nt	-19%	-26%[59 µM]	13%	-24%	nt
COc1ccc(N2CCN(C(=O)c3cc(-c4cc(OC)ccc4OC)nc4ccccc34)CC2)cc1	?	35µM*	25µM*	?	11µM*	2
CCc1ccc2c(CN3CCC(C(=O)OC)CC3)cc(=O)oc2c1	4	-14%	50µM*	45%	1%	6
CC(=O)OCC(NC(=O)C(CCCCNC(=O)OCc1ccccc1)NC(=O)OC(C)(C)C)C1OC(n2cc(F)c(=O)[nH]c2=O)C(OC(C)=O)C1OC(C)=O (stereo not drawn)	nt	-9%	nt	46%	nt	nt
C/C(=N\NC(=O)C1=NNC(=O)C1C)c1cccs1 (stereo not drawn)	22	-2%[11.4 µM]	45µM*	27%	?	nt
O=C(/C=C/c1ccc2ccccc2n1)c1cc(Cl)ccc1O	-11	?	13%[0.501 µM]	-7%	71µM*	-6
Cc1ccc2nc(-c3ccc(N4C(=NC(=O)CCC(=O)O)SC5CS(=O)(=O)CC54)cc3)sc2c1 (stereo not drawn)	-28	?	45µM*	?	?	3
CC1CC=CC2C1C(=O)N(Cc1ccccc1)C2c1ccc2ccccc2c1 (stereo not drawn)	nt	6%	nt	34%	nt	nt
CCCCn1c2ccc(C)cc2c2nnc(SCCN3CCCCC3)nc21	-5	-22%	?	39%	-1%	-8
Cn1c(=O)n(C)c2cc3[nH]cnc3cc21	-10	-4%	-38%	20%	?	3
Cc1ccc(C(=O)NCCc2n[nH]c(=S)n2C)cc1	4	?	?	32%	-1%	13
CSc1nnc(C)c(=O)n1COC(=O)COc1ccc(Cl)cc1Cl	1	9%	?	49%	-11%	12
Cc1cccc(N2C(=O)C(CC(=O)Nc3cccc(F)c3)N(Cc3cccs3)C2=O)c1 (stereo not drawn)	nt	-5%	-16%[59 µM]	50%	-14%	nt
Cc1cccc(CCNC(=O)c2ccc3c(c2)nc2n3CCOC2)c1	nt	1%	-1%[59 µM]	31%[57 µM]	3%	nt
COc1cc(Cl)c(C)cc1NCC(=O)Nc1cccc(S(=O)(=O)N2CCCC2)c1	-20	?	11µM*	-18%	?	-25
CC(=O)c1cccc(-n2c(CCC(=O)O)ccc2-c2cccs2)c1	-9	56µM*	?	?	50µM*	-10
Nc1nc(Cl)nc2c1ncn2[C@@H]1O[C@H](CO)[C@@H](O)[C@H]1O	2	-8%	12%[59 µM]	25%	9%	9
COc1ccccc1N1CCN(Cc2cc3c(cc2O)OCO3)CC1	-21	?	10µM*	-16%	?	-16
N#Cc1ccc(Cl)cc1NC(=O)CNc1cccc(S(=O)(=O)N2CCCC2)c1	0	-3%	45µM*	40%	3%	1
COc1ccc2nc(/N=C/c3c(C)[nH]n(-c4ccc(C)cc4C)c3=O)sc2c1	-70*	-9%	8%	30%	-36%	-88*
Cn1c(=O)n(C)c2cc([N+](=O)[O-])c(N3CCN(C(=O)c4ccccc4Cl)CC3)cc21	-24	-13%	7%	11%	50µM*	6
CCn1c(=O)c2cc(C(=O)NCCCN3CCN(C)CC3)sc2c2ccccc21	nt	-9%	-45%[59 µM]	23%	-8%	nt
C/C(=N/O)c1ccccn1	?	?	-3%	20%	10µM*	?
COc1cccc(-c2ccc3c(N)c(C(=O)c4ccc(Br)cc4)sc3n2)c1	nt	2%	34%[59 µM]	39%	5%	nt
